Bioassay records deposited in PubChem by National Center for Advancing Translational Sciences (NCATS).
Sampled rows, rich in hits. Any-hit rate of the full collection: about 2.8%.
Pol eta inh = inhibitors of human DNA polymerase eta | Q9Y253 | hit rate 1.2% among 390,000 | recombinant Pol eta, fluorescent DNA replication assay | Potency, µM (highest dose often 114 µM), without a hit: top-dose activity change, negative = inhibition, usual class: inhibitors | AID 588591; also: potency is read from the fitted curve at half-maximal effect; % is scaled to controls: 0 for no effect and ±100 for the full control effect
Target sequence (Q9Y253 whole entry, looked up): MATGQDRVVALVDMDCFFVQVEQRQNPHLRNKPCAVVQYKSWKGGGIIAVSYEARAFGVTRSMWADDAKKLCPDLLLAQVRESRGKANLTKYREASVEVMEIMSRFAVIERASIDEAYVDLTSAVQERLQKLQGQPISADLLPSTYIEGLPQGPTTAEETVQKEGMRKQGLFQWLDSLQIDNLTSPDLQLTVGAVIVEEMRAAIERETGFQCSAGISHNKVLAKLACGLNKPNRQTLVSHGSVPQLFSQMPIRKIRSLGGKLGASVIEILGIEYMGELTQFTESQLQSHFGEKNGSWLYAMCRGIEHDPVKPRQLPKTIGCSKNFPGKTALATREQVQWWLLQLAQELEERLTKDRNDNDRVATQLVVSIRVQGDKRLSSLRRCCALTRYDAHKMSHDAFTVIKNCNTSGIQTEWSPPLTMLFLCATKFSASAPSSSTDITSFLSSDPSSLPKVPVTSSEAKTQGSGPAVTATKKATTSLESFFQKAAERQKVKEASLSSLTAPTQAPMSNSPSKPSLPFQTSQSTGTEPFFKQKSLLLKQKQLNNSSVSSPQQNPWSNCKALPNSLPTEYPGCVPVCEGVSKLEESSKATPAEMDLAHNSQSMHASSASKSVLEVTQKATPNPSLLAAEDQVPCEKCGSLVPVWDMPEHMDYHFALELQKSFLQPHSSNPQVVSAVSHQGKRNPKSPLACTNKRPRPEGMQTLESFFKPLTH
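Fluorescent replication assay: 50 nM final substrate added after a 15 min room-temperature compound preincubation with 10 nM enzyme. Signal taken at 0 min and again at 10 min.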
PI5P4Ka inh = inhibitors of human PI5P4K alpha; PI5P4Kalpha enzyme, ADP-Glo luminescence, 60 min; active compounds read low; P48426; hit rate 1.2% among 330,000; max response, %; active = max response of -50% or lower; inconclusive = between -30% and -50%; inactive = -30% or higher; also: value at the top dose of about 77 µM; % is scaled to controls: 0 for no effect and ±100 for the full control effect
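Luminescence from ADP-Glo served as readout of PI5P4Kalpha activity in a qHTS format. Reaction: enzyme, substrate, compound, ATP at 5 microM final, 60 min at RT.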
PI4K2A inh = inhibitors of human PI4K2A. AID 1346378. Q9BTU6. purified PI4K2A, ADP-Glo luminescence, 1 h; active compounds read low. hit rate 0.13% among 420,000. activity change, negative = inhibition, % at 76.9 µM; in the data active = activity change below about -50%; inconclusive = mostly about -30% to -49%;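 also: -100% = wells without enzyme as full effect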
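PI4K2A activity was measured by ADP-Glo luminescence: enzyme (4 ug/mL stock) and phosphatidylinositol (1.2 mM stock) in Tris pH 7.5/MgCl2/EGTA/Triton X-100 buffer were reacted with ATP (300 microM stock) for one hour at ambient temperature.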
POLI inh = DNA polymerase iota (human) inhibition; Q9UNA4; Pol iota fluorescent replication assay, 10 min; Potency, µM (top dose mostly 115 µM), without a hit: at the highest dose activity, negative = inhibition, hits mostly inhibitors; hit rate 1% among 390,000; also: potency is read from the fitted curve at half-maximal effect
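Pol iota at 10 nM preincubated 15 min with compounds at room temperature; reaction started with fluorescent substrate, 50 nM final. Fluorescence read kinetically at 0 and 10 min; buffer-only wells as negative control.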
Pol beta inh = inhibitors of human DNA polymerase beta; Potency, µM (doses to about 114 µM), for inactives: at the highest dose activity change, negative = inhibition, hits mostly inhibitors; Pol beta primer extension/strand displacement, fluorescence kinetic; AID 485314; hit rate 1.3% among 340,000; P06746; also: potency is read from the fitted curve at half-maximal effect; % is scaled to controls: 0 for no effect and ±100 for the full control effect
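Pol beta (10 nM) was preincubated with compound for 15 min at room temperature. The reaction was then started with 50 nM substrate and read immediately and after a further 10 min at room temperature.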
Pol kappa inh = inhibitors of human DNA polymerase kappa; hit rate 0.53% among 400,000; Potency, µM (series often up to 107 µM), for inactives: at the top dose activity, negative = inhibition, usual class: inhibitors; Q9UBT6; purified Pol kappa, fluorescent DNA synthesis assay, 10 min; AID 588579; also: potency is read from the fitted curve at half-maximal effect; % is scaled to controls: 0 for no effect and ±100 for the full control effect
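Inhibition of 10 nM Pol kappa is measured by a fluorescent read-out at 0 and 10 min following addition of 50 nM substrate (final), with a 15-min room-temperature compound preincubation.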
* = called active by the depositor; u = inconclusive; x = no result shown; ! = not confirmed by another sample; [ ] = remark or other dose. Unless noted, calls follow the shape of the dose curve; as a rule, active = well fitted inhibition curve with a large enough effect; inconclusive = small, poorly fitted or top-dose-only effect, or another doubt; inactive = no such curve, though single readings can be large or run the other way.

SMILES	Pol eta inh	PI5P4Ka inh	PI4K2A inh	POLI inh	Pol beta inh	Pol kappa inh
COc1ccc(Cl)cc1N(C)c1nc(N2CCN(S(=O)(=O)c3ccc(C)cc3)CC2)c2ccccc2n1	x	x	x	13.5%	x	16.6%
COc1cccc(C2C3=C(N=c4s/c(=C\c5cccc(O)c5)c(=O)n42)c2ccccc2CC3)c1OC (stereo not drawn)	-13.8%	10.7	-3.2	7.0%	19.4%	8.1%
Cc1ccc(C)c(NC(=O)Cn2nnc(C(=O)NCc3ccco3)c2N)c1	-5.7%	0.6	-2.3	79.4µM*!	-1.0%	3.3%
O=C(Nc1ccccc1C(=O)O)c1ccc(CN2C(=O)c3ccccc3C2=O)cc1	-9.6%	-53.4*	3.3	58.5%	1.2%	-2.0%
Cn1nnc2c(N3CCN(Cc4ccccc4)CC3)ncnc21	x	x	x	-9.4%	x	1.3%
Nc1[nH]c(N=NC(=O)c2ccc(Cl)cc2)c2ccccc12	0.2%	-0.7	5.1	18.7%	79.4µM*	1.0%
Cc1cc(=O)oc2cc(OCc3ccc(C(=O)N4CCN(c5ccccc5)CC4)cc3)ccc12	3.5%	-17.7	-1.7	120.8%	11.2µM*	-2.2%
CCOC(=O)c1c(C)oc2ccc(N(C(=O)Oc3ccccc3)S(=O)(=O)c3ccccc3)cc12	-14.3%	x	-1.1	-26.7%	5.3%	-44.4%
CC1(N2CCCCC2)C(=O)c2ccccc2C1=O	-20.5%	3.6	0.4	33.1%	29.1%	-9.5%
CC1(C)OC(=O)C(=Cc2ccc(-c3ccc(S(N)(=O)=O)cc3)o2)C(=O)O1	50.1µM*	-58.8*	-17.2	u	4.3%	u
COCCNc1nc(NCCOC)c2sc(-c3ccccc3)cc2n1	x	-4.4	-2.2	x	x	x
O=C(OCc1cc(=O)n2nc(-c3cccs3)sc2n1)c1cccc(F)c1	u	x	-8.9	u	17.8µM*	-2.7%
COc1ccc(OC)c(NC(=O)c2c(NCc3ccc(N(C)C)cc3)sc3c2CCCC3)c1	-17.9%	x	-7.3	9.2%	1.4%	-8.0%[60.1 µM]
Cc1nn(CC(=O)N(C)Cc2ccc(F)cc2)c(C)c1[N+](=O)[O-]	-7.2%	-3.8	4.4	11.0%	0.178µM*	0.3%
O=C(CSc1nnc(CNC(=O)c2c(F)cccc2F)o1)NCc1ccco1	u	u	-2.3	u	25.1µM*	-29.3%
O=C(NCCc1ccc(F)cc1)c1ccc(Cl)c(S(=O)(=O)N2CCOCC2)c1	44.7µM*	u	-0.1	u	x	-29.4%
COC(=O)c1ccc(N2C(=O)Cc3cc(OC)c(OC)cc3C2c2ccc(F)cc2)cc1 (stereo not drawn)	-8.3%	x	1.8	-10.3%	2.4%	-0.8%
CN(C)c1ccc(Cn2ccc3ccccc32)cc1	x	x	x	-6.9%	x	0.5%
COc1ccc(NC(=S)NC(NC(=O)CCl)C(Cl)(Cl)Cl)c([N+](=O)[O-])c1 (stereo not drawn)	50.1µM*	-55.2*	-20.9	u	-7.0%	-15.2%
CCCS(=O)(=O)N1CCN(Cc2ccccc2OCC)CC1	-3.5%	0.8	-2.0	6.8%	89.1µM*	-8.6%
Cc1nc(C)c(-c2csc(Nc3ccc(F)cc3)n2)s1	-24.9%	9.9	1.1	8.7%	-8.4%	9.8%
CCCCC1=CC2=CC(=O)C(C)(OC(=O)c3cnc4ccccc4n3)C(=O)C2=CO1 (stereo not drawn)	x	x	x	x	50.1µM*	x
COc1ccc(CCN2CC(C(=O)NCCc3ccc(C)cc3)CC2=O)cc1OC (stereo not drawn)	u	-15.2	-1.6	79.4µM*	u	u
CCc1cc2cc3c(cc2nc1SCC(=O)Nc1c[nH]c(=O)[nH]c1=O)OCO3	-5.2%	0.5	1.2	-11.9%	-15.0%	0.6%
COc1ccc2ccccc2c1/C=N/N1C(=O)CSC1=S	-13.4%	-20.8	-3.4	28.7%	-1.9%	-35.7%
SMILES	Pol eta inh	PI5P4Ka inh	PI4K2A inh	POLI inh	Pol beta inh	Pol kappa inh
O=C(c1ccc2c(=O)n(Cc3ccco3)c(=S)[nH]c2c1)N1CCN(Cc2ccc3c(c2)OCO3)CC1	x	x	x	89.1µM*	x	u
O=C(Cc1cccs1)NC1C(=O)N2C(C(=O)[O-])=C(C[n+]3ccccc3)CSC12 (stereo not drawn)	x	x	x	x	x	3.55µM*
CCOC(=O)c1nn(-c2ccccc2)c(=O)c2c(N)scc12	u	-60.5*	u	u	-7.7%	-1.2%
O=C1NC(=O)C(c2ccccc2[N+](=O)[O-])=C1Nc1ccc(O)c(Cl)c1	u	u	-7.6	28.2µM*!	11.2µM*	11.2µM*!
O=C(NCCc1ccc(Cl)cc1)c1cnc2sc(N3CCCC3)nn2c1=O	6.9%	x	1.9	1.3%	23.3%	3.7%
S=C(Nc1ccccc1I)OC1CCC12CCC(c1ccccc1)CC2 (stereo not drawn)	x	x	-5.1	x	x	x
O=C(Cn1cnc2c(cnn2-c2ccc(F)cc2)c1=O)NCc1ccco1	-15.3%	1.4	0.9	9.7%	27.2%	-2.7%
COc1ccccc1N(CC(=O)NCc1ccco1)S(C)(=O)=O	-9.3%	1.2	-0.4	-1.2%	u	0.7%
COc1cccc(C2C3=C(N=c4s/c(=C\c5ccc(OCC(=O)O)cc5)c(=O)n42)c2ccccc2CC3)c1 (stereo not drawn)	89.1µM*	u	-5.7	-4.1%	u	-15.7%
COc1cc(OC)cc(C(=O)NCC(=O)OCC(=O)NCc2ccco2)c1	u	-14.5	-3.9	79.4µM*	x	u
CC1CCN(c2ccc(/C=N\Nc3nncn3N)cc2[N+](=O)[O-])CC1	-18.4%	7.7	-22.2	12.6µM*	-2.2%	-12.5%
CC(=O)Nc1ccc(CN2C(=O)C(Cc3ccccc3)ON=C2c2ncccc2C)cc1 (stereo not drawn)	x	5.0	-1.9	x	x	x
Cc1cccc(OCC(=O)NCC(=O)N=Nc2c(O)[nH]c3ccc([N+](=O)[O-])cc23)c1	u	u	6.8	56.6%	44.7µM*	-9.6%
Cc1ccc(NS(=O)(=O)c2cc([N+](=O)[O-])ccc2NNC(=S)Nc2cccc(Cl)c2)c(C)c1	39.8µM*	-66.6*	-1.9	-7.9%	u	-31.1%
CC(NC(=O)COC(=O)c1cc([N+](=O)[O-])ccc1N1CCOCC1)c1ccccc1 (stereo not drawn)	-21.3%	-5.7	0.5	22.4%	-0.8%	-5.2%
Nc1nnnn1/N=C/c1ccccc1C(F)(F)F	-13.6%	-55.9*	-4.7	-5.3%	16.3%	-11.1%
C[C@H](Cn1cnc2c(N)ncnc21)OCP(=O)(O)O	x	x	x	x	x	5.0%[19.4 µM]
CCS(=O)(=O)c1ccc(C=NNc2nc3ccccc3o2)cc1	-8.3%	-5.3	4.8	8.1%	x	-9.3%
CCC(=O)NC(c1cccs1)c1cc([N+](=O)[O-])c2cccnc2c1O (stereo not drawn)	-3.3%	-18.5	2.7	26.8%	8.4%	-7.9%
Cc1onc(-c2ccccc2)c1C(=O)Nc1sc2c(c1C#N)CCC2	28.2µM*	x	-19.0	20µM*	20µM*	u
CCOc1cc2[nH]c(=O)n(Cc3ccc(C(=O)N4CCN(c5ccccc5)CC4)cc3)c(=O)c2cc1OCC	-13.6%	x	-1.2	9.8%	3.7%	-9.7%[60.1 µM]
